Compounds without any hit were thinned out: in the full panel of roughly 83,000, 20% have a hit.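 How to read the values: 0–100, growth inhibition (40 = 60% inhibited); 0, no net growth; -100 to 0, cell death (-40 = 40% of starting cells died; -100 = all dead).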
Experiments:
Test in all cases: NCI-60 one-dose screen, 48 h (100 = growth as untreated, 0 = no growth, -100 = all killed)
Details in all cases: 10 µM unless noted; active = growth percent below 10; inactive = the rest
[1] = test system: NCI-H23 lung
[2] = test system: NCI-H226 lung
[3] = test system: NCI-H322M lung
[4] = test system: HOP-62 NSCLC
[5] = test system: NCI-H460 lung
[6] = test system: HOP-92 NSCLC
[7] = test system: NCI-H522 lung
[8] = test system: A549/ATCC NSCLC
[9] = test system: 786-0 renal
[10] = test system: COLO 205 colon

Measured: growth

Cc1ccc([N+](=O)[O-])c(C)n1
inactive: [1] 108% | [2] 106% | [3] 101% | [4] 106% | [5] 112% | [6] 84.2% | [7] 98.9% | [8] 105% | [9] 114% | [10] 111%

CCNC(=O)OCCc1c2ccccc2nc2ccccc12
inactive: [1] 111% | [2] 106% | [3] 108% | [4] 109% | [5] 108% | [6] 13.4% | [7] 94.3% | [8] 101% | [9] 112% | [10] 124%

CC(CO)(CO)C(=O)O
inactive: [1] 110% | [2] 96.8% | [3] 99.3% | [4] 95.7% | [5] 105% | [6] 86.3% | [7] 101% | [8] 102% | [9] 105% | [10] 109%

CCOc1ccc(NC(=S)N2CCC(CCCC3CCN(C(=S)Nc4ccc(OCC)cc4)CC3)CC2)cc1
inactive: [1] 75.8% | [2] 77.1% | [3] 100% | [4] 104% | [5] 91.5% | [6] 59.2% | [7] 77.7% | [8] 83.3% | [10] 110%

CC(=O)c1cccs1
inactive: [1] 93.8% | [2] 98.8% | [3] 97.7% | [4] 83.8% | [5] 104% | [6] 90.8% | [7] 89.3% | [8] 92% | [9] 95.1% | [10] 116%

CCOP(=O)(OCC)/C(=C\N1C(=O)CC(=O)NC1=S)C(=O)OC
inactive: [1] 97.9% | [2] 95.7% | [3] 107% | [4] 88% | [5] 103% | [6] 107% | [7] 104% | [8] 99.7% | [9] 108% | [10] 99.5%

O=C(O)c1ccccc1Cc1ccc2c(c1)CCCC2
inactive: [1] 100% | [2] 92.5% | [3] 99.2% | [4] 111% | [5] 106% | [6] 107% | [7] 98.3% | [8] 94.9% | [9] 107% | [10] 112%

O=C(Oc1ccccc1Cl)c1ccc(Cl)cc1Cl
inactive: [1] 101% | [2] 102% | [3] 107% | [4] 87.9% | [5] 102% | [6] 103% | [7] 98.8% | [8] 89.3% | [9] 95.9% | [10] 104%

CN(C)c1ccc(O)c2c1CC1CC3C(N(C)C)C(=O)C(C(N)=O)=C(O)C3(O)C(=O)C1=C2O (centres undefined)
inactive: [1] 51.1% | [2] 71% | [3] 38.7% | [4] 55% | [5] 29.1% | [6] 21.7% | [7] 35.6% | [8] 21.3% | [9] 45.3% | [10] 56.3%

CN1CCCN(C(c2ccccc2)c2ccc(Br)cc2)CC1 (centres undefined)
inactive: [1] 87.1% | [2] 78.2% | [3] 39.7% | [4] 76.8% | [5] 82.5% | [6] 25.8% | [7] 90.8% | [8] 87.7% | [9] 79.1% | [10] 81.5%

C[n+]1cc2cc3c(cc2c2ccccc21)OCO3
inactive: [1] 42.7% | [2] 55.3% | [3] 39% | [4] 33.7% | [5] 59.2% | [6] 82% | [7] 30.8% | [8] 15.1% | [9] 51.4% | [10] 75.6%

CN(C)c1ccc(/C=C/C(=O)c2ccc(NC(N)=O)cc2)cc1
inactive: [1] 96.9% | [2] 104% | [3] 97% | [4] 94.1% | [5] 102% | [6] 103% | [7] 95.3% | [8] 84.5% | [9] 97.1% | [10] 112%

CC(=O)Oc1c(Cl)cccc1-c1ccccc1
inactive: [1] 111% | [2] 98.9% | [3] 92.7% | [4] 103% | [5] 102% | [6] 94.8% | [7] 94.3% | [8] 89.9% | [9] 104% | [10] 111%

CC(C)N(CCCC#N)C(C)C
inactive: [1] 104% | [2] 114% | [3] 104% | [4] 98.6% | [5] 105% | [6] 85.8% | [7] 108% | [8] 93.9% | [9] 100% | [10] 110%

CCN(CC)CCOC(=O)Nc1c(C(C)C)cccc1C(C)C
inactive: [1] 109% | [2] 104% | [3] 93.5% | [4] 104% | [5] 128% | [6] 117% | [7] 92.8% | [8] 95.3% | [9] 105% | [10] 117%
